Laboratory results: PubChem BioAssay (NCI)
This is part of a sample that, as a whole, favours compounds with a hit. Of some 79,000 tested, about 15% had one in any assay. A number with no mark means an inactive call. Active and inactive are the calls of the source. Rule as the data show it: active = growth inhibition above about 70%; inactive = the rest. Where a SMILES comes first, the peptide text is derived from it. Bridges are numbered along the chain shown (N, C = ends). Roman numbers before positions name the chains, in order. The star is where a group is joined. Cbz = O=C(OCc1ccccc1)*

What was measured:
[1] = NCI Yeast Anticancer Drug Screen. Data for the rad50 strain (AID 155);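 also: 0% = growth of vehicle-only cultures of the same strain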; settings: S. cerevisiae rad50 strain growth inhibition; at 50.0 µM; hits give high values
Summary of the method: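 Inhibition values express reduced yeast growth in compound-treated cultures relative to vehicle-treated controls.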

[2] = NCI Yeast Anticancer Drug Screen. Data for the mec2-1 strain (AID 157); settings: S. cerevisiae mec2-1 strain, at 50.0 µM, hits give high values
Summary of the method: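 Test agents were screened against the mec2-1 yeast strain, with defined DNA repair or cell cycle alteration. Growth was scored as inhibition against vehicle-only controls.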

[3] = NCI Yeast Anticancer Drug Screen. Data for the sgs1 mgt1 strain (AID 161);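 also: 0% = growth of cultures given vehicle only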; settings: S. cerevisiae sgs1 mgt1 strain, at 50.0 µM, hits give high values
Summary of the method: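 Read-out: growth inhibition vs vehicle controls. Cells: mutant yeast strain deficient in DNA damage repair.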

[4] = NCI Yeast Anticancer Drug Screen. Data for the cln2 rad14 strain (AID 165);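 also: 0% = growth equal to vehicle treated cultures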; settings: S. cerevisiae cln2 rad14 strain, at 50.0 µM, hits give high values
Summary of the method: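 Growth of compound-exposed yeast (cln2 rad14 genotype) measured and expressed as inhibition relative to vehicle.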

[5] = NCI Yeast Anticancer Drug Screen. Data for the bub3 strain (AID 167); settings: S. cerevisiae bub3 mutant strain, at 50.0 µM, hits give high values
Summary of the method: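 Steps: expose the mutant yeast strain to compound; grow alongside vehicle-treated cultures; measure growth; express inhibition against the vehicle cultures.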

[6] = NCI Yeast Anticancer Drug Screen. Data for the mlh1 rad18 strain (AID 175); settings: S. cerevisiae mlh1 rad18 strain growth inhibition; at 50.0 µM; hits give high values
Summary of the method: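 In this whole-cell yeast screen, a strain with altered DNA damage repair is challenged with compound, and its growth is measured against matched vehicle-treated controls.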

| Compound | growth inhibition [1] | growth inhibition [2] | growth inhibition [3] | growth inhibition [4] | growth inhibition [5] | growth inhibition [6] |
| --- | --- | --- | --- | --- | --- | --- |
| Cc1ccc(CNC(=O)Nc2c(C)cccc2C)cc1C | 8.8% | 2.55% | 9.75% | -6.3% | 14.4% | 3.45% |
| CN1C(=O)C(Cl)(C#N)C(c2ccccc2)N(C)C1c1ccccc1 (centres undefined) | 5.7% | 8.05% | 18% | -37.9% | 39.4% | 20.1% |
| CN(C)C=S | -4.6% | 1.9% | -9.85% | -12.6% | -13.1% | -4% |
| CCCCOC(=O)CCCCCCC/C=C/C1C=CC(CCCC)C(C#N)C1C#N (centres undefined) | 1% | -5.95% | -25.1% | -6.05% | -4.3% | -13.3% |
| O=C1c2ccccc2C(=O)C2C3c4ccccc4C(c4ccccc43)C12 (centres undefined) | -60.4% | -61% | -53.8% | -9.2% | -54.7% | -57.5% |
| Cc1nc2ccccc2c(=O)o1 | -12.2% | 7.05% | 9.85% | 15.1% | -5.65% | -21% |
| CCC(C)CNCCO (centres undefined) | 24.6% | -7.1% | 5.7% | 0.35% | -6.25% | 11.3% |
| OC1COCOC1C(O)C1OCOCC1O (centres undefined) | 3% | 9.8% | 7.85% | 4.3% | -6.15% | 1.75% |
| CCCOC(=O)CCCCC(=O)OCCC | 11.6% | 17.9% | -8.65% | -4% | 0.85% | 11.9% |
| O=C(NC1CCCCC1)N(C(=O)C(F)(F)F)C1CCCCC1 | 9.05% | 3.6% | -5.15% | 9.8% | -2.4% | 14.7% |
| CCCC1OCC(CC)C(CCC)O1 (centres undefined) | 25.5% | 4.95% | 6.25% | -37% | 7.4% | 2.7% |
| CC(=O)OCC1OC(n2cnc(Br)c2[N+](=O)[O-])C(OC(C)=O)C1OC(C)=O (centres undefined) | 30.6% | 3.4% | 17% | 14.5% | 0.65% | 2.75% |
| CC1(C)N=C(N)N=C(N)N1c1ccc(-c2ccccc2)cc1 | 2.95% | 0.9% | 20.5% | -0.75% | 32.5% | 19.5% |
| C=CC1(C)C(C)=C(C)C(C)=C1C | 11.1% | -4.2% | -13.7% | 18% | -2% | 9.4% |
| CC(C(O)c1ccc(Cl)cc1)C(O)(C(F)(F)F)C(F)(F)F (centres undefined) | 99.2% (active) | 99.3% (active) | 99.2% (active) | 99% (active) | 99% (active) | 99.4% (active) |
| COc1ccccc1NS(=O)(=O)c1ccc2ncn(NS(=O)(=O)c3ccc(Cl)cc3)c(=O)c2c1 | 27.5% | 15.7% | 30.1% | 0.05% | 26% | 18.1% |
| CCC(=O)C12OC3OC(C)(C)OC3C1OC(C)(C)O2 (centres undefined) | 0.25% | 0.75% | -15.2% | 25.1% | -1.9% | 4.7% |
| CCCCCCCN(CCCCCCC)CC(O)c1c(OC)c2ccccc2c2ccccc12 (centres undefined) | 94.8% (active) | 34.4% | 96.2% (active) | 93% (active) | 24.9% | 93.7% (active) |
| Cc1c(Cl)cccc1NC(=O)Oc1ccc(F)cc1Cl | -1.4% | -3.1% | -2.3% | 7.35% | 17.6% | -4.55% |
| CN1CCN(CC2C3CCC(C3)C2O)CC1 (centres undefined) | -9% | -18.4% | -16.1% | 4.4% | -4.7% | -0.6% |

| Compound | growth inhibition [1] | growth inhibition [2] | growth inhibition [3] | growth inhibition [4] | growth inhibition [5] | growth inhibition [6] |
| --- | --- | --- | --- | --- | --- | --- |
| COc1cc(NCc2ccc3c(c2)OCO3)c([N+](=O)[O-])cc1OC | 5.15% | 11.3% | 6.6% | -8.6% | 4.3% | -15.7% |
| COc1ccc2cc(-c3ccc(OC)c(OC)c3)c(=O)oc2c1 | -12.4% | -9.9% | -7.65% | -8.9% | -7.15% | -18.2% |
| C=C(CN(C)C)C(=O)c1ccc(C(=O)C(=C)CN(C)C)cc1 | -1.4% | 6.85% | 2.2% | -2.15% | 0.65% | 6.4% |
| Cc1ccc(-c2nn[nH]n2)cc1[N+](=O)[O-] | 5.65% | 8.6% | -0.65% | -11% | -21.9% | 16.1% |
| N#Cc1cc([N+](=O)[O-])ccc1NC(=O)/C(=N\NC(=O)c1ccncc1)C(c1cnc2ccc([N+](=O)[O-])cc2n1)[N+](=O)[O-] (centres undefined) | 8.6% | 11.4% | -11.1% | -16.1% | 25.4% | 2.75% |
| O=C(Nc1ccc(Cl)cc1Cl)C(=O)C(C(=O)c1ccncc1)C1OC(=O)c2ccccc21 (centres undefined) | -1% | -38.3% | -29.2% | 23.4% | 7.95% | -0.4% |
| CC1=CC(=O)C(c2ccccc2)CC1 (centres undefined) | -0.2% | -5.65% | 14.8% | -32.7% | -0.75% | -5.3% |
| Cc1nc2ccccc2c(=O)n1NC(=O)c1ccc([N+](=O)[O-])cc1 | -43.4% | -26.4% | -13.5% | -21.4% | -10.8% | -19.1% |
| CCOC(=O)Nc1nc2ccccc2n1CN1CCN(c2ccccc2)CC1 | 8.4% | 7.75% | -8.7% | 21.3% | 45.3% | 16.9% |
| CN(C)c1ccc(/C=N/NC(=O)NN)cc1 | 6.2% | -12.3% | -23.3% | -2.85% | -2.15% | -15.9% |
| CC(C)C(NC(=O)C(CSSCC(NC(=O)OCc1ccccc1)C(=O)NC(C(=O)O)C(C)C)NC(=O)OCc1ccccc1)C(=O)O (stereo not drawn) (I: Cbz-Cys-Val-OH / II: Cbz-Cys-Val-OH; disulfide I:1-II:1; configuration not given here) | 1.4% | 11.3% | -3.75% | -3.25% | -1% | 3.3% |
| CN(CC(=O)O)c1ncc2c(n1)-c1ccccc1OC2c1ccccc1 (centres undefined) | 21.9% | 19.6% | 44.5% | 47% | 28.9% | 67.8% |
| Cn1c(=O)c2c(nc(N3CCOCC3)n2CCCNCC(O)c2ccc(O)c(O)c2)n(C)c1=O (centres undefined) | -40.9% | 4.3% | -13.2% | -29.9% | -2.1% | -21.6% |
| O=C(CBr)OCCC1CCCCC1 | 49.2% | 4.7% | 47.9% | -36.5% | 3.05% | 32.5% |
| Cc1ccc([N+](=O)[O-])cc1S(=O)(=O)O | 24.4% | 13.2% | 21.8% | 11.7% | 20% | 2.45% |
| CSc1nc2ccc(NCn3c(=O)sc4cc(Br)ccc43)cc2s1 | 1% | 38.9% | 4.6% | 30.9% | 65.5% | 42% |
| CC1CC(=O)Oc2cc(O)c(O)cc21 (centres undefined) | 11.8% | 7.9% | 7.3% | 4.4% | 14.9% | 16.9% |
| CCc1c(C)nc2cc(-c3cc(C)n4c(=O)c(CC)c(C)nc4c3)cc(C)n2c1=O | 1.6% | 9.95% | -12.7% | 1.2% | 3.2% | 3.95% |
| COc1cccc(OC(=O)Nc2cccc(Cl)c2)c1 | 38.2% | 38.4% | 49.4% | 38.8% | 41.5% | 51.6% |
